Experiment [1] can be described thus: ATG_XTT_Cytotoxicity: Cytotoxicity Assessment in the Attagene TRANS-FACTORIAL HepG2 Assay (AID 2283584).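 For AC50: cells exposed to compound for 24 h before reading; active means loss of viability signal versus DMSO baseline.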 The method, boiled down:
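HepG2 human liver cells, transiently transfected with multiple GAL4-UAS reporter units, were dosed and read at 24 h by XTT as cell number. Loss of signal was fitted relative to DMSO negative control baseline.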

A short description of experiment [2]: TOX21_p53_BLA_p2_viability: Viability Assessment in the Tox21 HCT-116 p53 Agonism Beta-lactamase Assay, Phase 2 (AID 2283591).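 Note: compound exposure lasted 16 h at 37 °C; actives lower the ATP signal meaning cytotoxicity.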 The method in brief: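 HCT116 p53-bla cells, 4000/well, dosed after 5 h plating (217-fold dilution of DMSO stocks) and incubated 16 h at 37C. Viability taken as cellular ATP by CellTiter-Glo luminescence after 30 min RT; signal loss marks cytotoxicity.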

Experiment [3] concerns the target Cellular tumor antigen p53 (Homo sapiens) (UniProt P04637). As to the kind of experiment: TOX21_p53_BLA_p2_ratio: Tox21 HCT-116 p53 Agonism Beta-lactamase Assay, Ratio, Phase 2 (AID 2283592). The method, boiled down:
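Ratio endpoint: beta-lactamase cleavage of CCF4-AM, blue (460 nm) over green (530 nm). HCT116 reporter line; 16 h treatment, 37C; substrate 2 h RT.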

A short description of experiment [4]: TOX21_p53_BLA_p3_viability: Viability Assessment in the Tox21 HCT-116 p53 Agonism Beta-lactamase Assay, Phase 3 (AID 2283593).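 Note: cells exposed to compound for 16 h before reading.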 The method in brief:
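HCT116 cells, 4000/well, dosed 5 h after plating by pin transfer (217-fold dilution from DMSO stock) and incubated 16 h at 37C, 5% CO2. Viability read as ATP luminescence with CellTiter-Glo after 30 min at room temperature.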

In experiment [5] the target is Cellular tumor antigen p53 (Homo sapiens) (UniProt P04637). The experiment can be described thus: TOX21_p53_BLA_p3_ratio: Tox21 HCT-116 p53 Agonism Beta-lactamase Assay, Ratio, Phase 3 (AID 2283596). The method in brief:
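Cells were seeded at 4000/well, rested 5 h at 37C, then dosed with DMSO compound solutions (217-fold dilution) for 16 h. CCF4-AM substrate was loaded for 2 h at room temperature, and the 460/530 nm emission ratio was fitted for gain of signal versus DMSO.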

A short description of experiment [6]: TOX21_p53_BLA_p4_viability: Viability Assessment in the Tox21 HCT-116 p53 Agonism Beta-lactamase Assay, Phase 4 (AID 2283597).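 Note: hits lower the luminescence signal meaning cytotoxicity.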 The method in brief:
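Cytotoxicity was inferred from loss of CellTiter-Glo luminescence. HCT116 cells had been dosed with compounds after 5 h plating, incubated 16 h at 37C and 5% CO2, and exposed to the CCF4-AM substrate for 2 h.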

Experiment [7] deals with Cellular tumor antigen p53 (Homo sapiens) (UniProt P04637). As to the kind of experiment: TOX21_p53_BLA_p5_ratio: Tox21 HCT-116 p53 Agonism Beta-lactamase Assay, Ratio, Phase 5 (AID 2283599). The method, boiled down:
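HCT-116 p53-bla cells (4000/well) plated 5 h, dosed with compound (217-fold DMSO dilution) for 16 h at 37 C; CCF4-AM substrate 2 h at room temperature. Activity is the 460/530 nm emission ratio (405 nm excitation), fitted in gain-of-signal direction versus DMSO.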

A short description of experiment [8]: TOX21_p53_BLA_p5_viability: Viability Assessment in the Tox21 HCT-116 p53 Agonism Beta-lactamase Assay, Phase 5 (AID 2283600). The method in brief: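 Luciferase-coupled ATP quantitation of cells treated for 16 h (37C, 5% CO2) with test chemicals delivered in DMSO via a 217-fold dilution; 4000 cells/well; reagent incubated 30 min at room temperature before luminescence reading.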

The target of experiment [9] is Cellular tumor antigen p53 (Homo sapiens) (UniProt P04637). The experiment can be described thus: TOX21_p53_BLA_p4_ratio: Tox21 HCT-116 p53 Agonism Beta-lactamase Assay, Ratio, Phase 4 (AID 2283601). The method in brief: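 HCT-116 p53 beta-lactamase reporter cells (4000/well) preincubated 5 h, then compound (217-fold dilution of DMSO stock) for 16 h at 37C. CCF4-AM substrate added 2 h at room temperature; 460/530 nm emission ratio fitted upward versus DMSO.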

Results on 29 compounds are retold here after PubChem BioAssay (EPA / NIEHS).

SMILES strings stand for the structures. Values joined by “and” are separate entries in the source; they are usually repeats but may differ in a detail not shown here. Identical values can stand only once. Records with an inconclusive call do not appear. The source holds several records for some structures; these can differ, active in one and inactive in another. Active and inactive are the calls of the source. Rule for the calls: active = hit-call score of the fitted dose curve at least 0.9, where 1 is the maximum; inconclusive = response in the unintended direction; inactive = score below 0.9.

Sequence of Cellular tumor antigen p53 (Homo sapiens) (P04637 whole entry, looked up): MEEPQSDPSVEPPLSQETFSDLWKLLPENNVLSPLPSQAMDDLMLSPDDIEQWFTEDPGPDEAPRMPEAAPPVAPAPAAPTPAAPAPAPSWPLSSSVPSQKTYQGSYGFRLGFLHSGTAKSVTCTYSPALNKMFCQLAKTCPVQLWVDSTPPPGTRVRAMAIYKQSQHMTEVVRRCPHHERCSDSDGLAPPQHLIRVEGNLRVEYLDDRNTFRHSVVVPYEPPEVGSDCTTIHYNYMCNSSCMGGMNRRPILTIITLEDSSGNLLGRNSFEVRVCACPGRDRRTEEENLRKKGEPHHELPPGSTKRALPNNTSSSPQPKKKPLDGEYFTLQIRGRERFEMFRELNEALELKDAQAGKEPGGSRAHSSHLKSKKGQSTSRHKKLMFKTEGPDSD

`O=Cc1ccccc1O`: the compound was called inactive in experiment [1], in experiment [2], in experiment [3], in experiment [4], in [5] and in experiment [6]. Moreover, the result in [7] and in experiment [8] was inactive.
On to `Cc1ccncc1`, for which the call in experiment [1], in experiment [2], in [3], in [4], in experiment [5] and in experiment [6] was inactive. Also, the result in experiment [7], in experiment [8] and in [9] was inactive.
For the compound `[Na+]`, the compound was classed as inactive in experiment [1], in [2], in experiment [3], in experiment [4], in experiment [5] and in experiment [6]. For the same compound, the outcome in experiment [7], in experiment [8] and in experiment [9] was inactive.
For `Nc1ccc(O)c(N)c1`, the compound was called inactive in experiment [1], in experiment [2], in experiment [3], in experiment [4], in experiment [5] and in [6]. Moreover, the result in [7] and in experiment [9] was inactive. For the same compound, the AC50 (in general, the concentration at which the activity in the assay is half-maximal) in [4] is 64 µM (active).
Turning to `C1CCCNCC1`, the compound was called inactive in [1].
As to `C[C@H](CCC(=O)O)[C@H]1CC[C@H]2[C@@H]3CC[C@@H]4C[C@H](O)CC[C@]4(C)[C@H]3CC[C@]12C`, the result in [1], in experiment [3], in experiment [5], in [7] and in experiment [9] was inactive. Further, the AC50 in [2] is 16.3 µM (active) and 14.2 µM (active); in experiment [3], 21.8 µM (active); in experiment [4], 31.4 µM (active) and 30 µM (active); in experiment [5], 31.1 µM (active); in experiment [7] it was 18.2 µM (active); in [8], 16.3 µM (active).
With `CC1COC(=O)O1` (centres undefined), the outcome in [1], in experiment [2], in experiment [3], in experiment [4] and in [5] was inactive.
Turning to `CCCCC/C=C\C=C\C(=O)OCC`, the compound was classed as inactive in [1] and in experiment [5]. Also, the half-maximal activity concentration (AC50) was 68.7 µM (active) in experiment [2]; 75.6 µM (active) in experiment [3]; 49.1 µM (active) in [4]; 66.6 µM (active) in experiment [6]; 73.4 µM (active) in experiment [7]; 47.7 µM (active) in experiment [8]. The AC50 in experiment [9] is 89.9 µM (active).
For `CC(C)(C)c1cc(CCC(=O)OCCSCCOC(=O)CCc2cc(C(C)(C)C)c(O)c(C(C)(C)C)c2)cc(C(C)(C)C)c1O`, the compound was classed as inactive in experiment [1].
Regarding `C=C1CC[C@H]2O[C@]2(C)CC[C@@H]2[C@@H]1CC2(C)C`, the compound was called inactive in [1].
`N#CCCNCCC#N`: the compound was called inactive in [1].
In the case of `COc1ccc2[nH]cc(CCNC(C)=O)c2c1`, the result in [1], in [2], in experiment [3], in experiment [4], in experiment [5] and in [6] was inactive. Further, the outcome in experiment [7], in [8] and in [9] was inactive.
Turning to `COc1ccccc1O`, the outcome in experiment [1], in experiment [2], in [3], in [4], in [5] and in experiment [6] was inactive. The result in [7], in experiment [8] and in [9] was inactive.
With `FC(F)(F)c1ccc(Cl)c(Cl)c1`, the result in experiment [1], in experiment [2], in experiment [3], in [4], in experiment [5] and in experiment [6] was inactive. Besides, the result in [7], in [8] and in [9] was inactive.
`COc1ccc(OC)cc1`: the call in experiment [1], in experiment [2], in experiment [3], in [4], in experiment [5] and in experiment [6] was inactive. The outcome in experiment [7], in [8] and in [9] was inactive.
For `C=CC(=O)OCC(CO)(COC(=O)C=C)COC(=O)C=C`, the call in [1] was inactive.
Take `COc1ccccc1NC(=O)CC(C)=O`: the result in [1], in experiment [2], in experiment [3], in experiment [4], in experiment [5] and in [6] was inactive. Besides, the outcome in experiment [7], in experiment [8] and in experiment [9] was inactive.
On to `CCC(=O)OCC=Cc1ccccc1`, for which, in experiment [1], the compound was called inactive.
Still for that read-out and setting: with `CC(=O)OCC=C(C)CCC=C(C)CCC=C(C)C` the entry was “inactive”.
The same measure, in the same setting: with `O=C(O)c1ccc(C(=O)O)c(C(=O)O)c1` the entry was “inactive”.
On to `CC(C)(C)c1ccc(S)cc1`, for which the call in [1] and in experiment [2] was inactive.
For `CCCCCCCCOC(=O)c1ccc(O)cc1`, in [1], the AC50 is 100 µM (active) and the outcome was inactive.
With `O=S1(=O)CC(Cl)(Cl)C(Cl)(Cl)C1`, the AC50 in experiment [1] was 26 µM (active); in experiment [2], 7.38 µM (active); in experiment [4], 24.9 µM (active); in experiment [5], 47.6 µM (active); in [6], 9.34 µM (active); in [7], 39.4 µM (active). The half-maximal activity concentration (AC50) in experiment [8] was 6.87 µM (active); in [9] it was 39 µM (active). In addition, the outcome in experiment [3] was inactive.
Turning to `OCCN1CCOCC1`, in experiment [1], the result was inactive.
With `CC(C)(C)C1CCC(O)CC1` (centres undefined), the call in [1], in experiment [2], in experiment [3], in experiment [4], in experiment [5] and in [6] was inactive. Further, the call in [8] and in experiment [9] was inactive.
Take `CCCCCCOc1ccc(O)cc1`: the compound was classed as inactive in experiment [1], in experiment [4] and in experiment [8]. Besides, the AC50 in experiment [2] is 45.6 µM (active); in [3] it was 34 µM (active); in experiment [5], 36.3 µM (active); in experiment [6], 65 µM (active); in [7], 52.4 µM (active); in [9] it was 72.5 µM (active).
Turning to `CN(C)CCC=C1c2ccccc2CCc2ccccc21`, the values for the AC50 in [1], in experiment [2] and in experiment [6] were 157 µM (active), 74.2 µM (active) and 72.1 µM (active), respectively. Besides, the outcome in experiment [3], in experiment [4], in experiment [5], in experiment [6] and in experiment [9] was inactive.
In the case of `CN1CCc2cccc3c2[C@H]1Cc1ccc(O)c(O)c1-3`, the compound was classed as inactive in experiment [1], in [2], in experiment [3], in [4], in [5] and in experiment [7]. The result in experiment [8] and in [9] was inactive. Moreover, the AC50 was 56.6 µM (active) in [3], 86.8 µM (active) in experiment [7] and 67.3 µM (active) in experiment [9].
As to `NC(N)=NC(N)=NCCc1ccccc1`, the compound was classed as inactive in experiment [1], in [2], in experiment [3], in [4], in experiment [5] and in experiment [6]. Moreover, the result in [7], in [8] and in experiment [9] was inactive. Besides, the values for the AC50 in [3] and in experiment [5] were 20.4 µM (active) and 30.6 µM (active), respectively.
